Assay results published in PubChem BioAssay AID463173 (ICCB-Longwood Screening Facility, Harvard Medical School, 2010).
In all, about 52,000 compounds went through this assay and about 4,300 (8.3%) were called active. What follows is part of a selection rich in actives, with near analogues and random picks from the rest. Values without a mark were called inactive. Rule as the data show it: active = survival mostly below about 52% (no sharp cut-off); inactive = mostly above about 56%.

test system: DeltatarO mutant; test: growth inhibition of S. aureus wild type versus tarO mutant, primary screen, teichoic acid synthesis inhibitors, RN4220, OD600 (AID 463173); settings: OD600, 18 h, hits give low values, screened at 18.75 µg/mL (by protocol)

Row | Structure (SMILES) | survival
1 | COc1ccc(CNC(=O)C(CC(C)C)N2Cc3ccccc3C2=O)cc1 (stereo unspecified) | 126%
2 | Cc1ccc(C(=O)/C=C/c2cn(CC(O)CN3CCCCCC3)c3ccccc23)cc1 (stereo unspecified) | 12% (active)
3 | Cc1c(C(=O)NCc2ccc(Cl)cc2)sc2nc3n(c(=O)c12)CCCCC3 | 51% (active)
4 | COc1ccc(N2CCN(CC(O)COc3ccccc3C(C)(C)C)CC2)cc1 (stereo unspecified) | -8% (active)
5 | CCOc1cc(OCC)cc(C(=O)Nc2cccc(-c3nc4ccccc4[nH]3)c2)c1 | 36% (active)
6 | O=C(NCc1ccc2c(c1)OCO2)c1ccc2c(c1)N(Cc1c(F)cccc1Cl)C(=O)c1ccccc1S2 | 86%
7 | Cn1c2ccccc2c2c(C(=O)N3CCN(c4cccc(C(F)(F)F)c4)CC3)cn(C3CCCCC3)c(=O)c21 | 88%
8 | Cc1ccc(NC(=O)CSc2nc3nccnc3c(=O)n2CCc2c[nH]c3ccccc23)cc1 | 82%
9 | CCc1nnc(SCc2ccc(F)cc2Cl)c2cc3sccc3n12 | 80%
10 | CCCCn1c(CNC(=O)C23CC4CC(CC(C4)C2)C3)nnc1SCC(=O)Nc1ccccc1 | 54%
11 | Oc1ccccc1-c1nc(/C=C/c2ccc(F)cc2)no1 | 79%
12 | Cc1ccc(-c2c(C(=O)N(C)Cc3ccccc3)oc(=O)c3ccccc23)cc1 | 24% (active)
13 | Cc1cc(N2CCC(C(O)(c3ccccc3)c3ccccc3)CC2)nc(C)n1 | 108%
14 | Cc1ccc(NC(=O)CCn2c(=O)c3cccn3c3ccccc32)c(Cl)c1 | 57%
15 | COC(=O)c1cc(NC(=O)Cn2nc(-c3ccccc3)c3c(c2=O)CCCC3)cc(C(=O)OC)c1 | 24% (active)
16 | CCC(=O)NC1CCNCC1 | 76%
17 | COc1cc(NC(=O)Cn2cnc3c2c(=O)n(C)c(=O)n3C)c(OC)cc1Cl | 65%
18 | COc1ccc(OC)c(NC(=O)Cn2cc(C(=O)c3cccs3)c3ccccc32)c1 | 50%
19 | COC(=O)c1cnn(-c2ccc(C(=O)Nc3ccc(OC(F)(F)F)cc3)cc2)c1N | 25% (active)
20 | CCc1ccc(NC(=O)C(=O)NCC(c2cccnc2)N2CCOCC2)cc1 (stereo unspecified) | 89%
21 | COc1cccc(-c2ccc3c(N)c(C(=O)NCc4ccc(Cl)cc4)sc3n2)c1 | 41% (active)

Row | Structure (SMILES) | survival
22 | Cc1ccc(S(=O)(=O)NCCc2cn3ccsc3n2)cc1 | 64%
23 | O=c1[nH]c(SCc2ccc(F)cc2)nc2c1CCCC2 | 63% (active)
24 | Cc1c(C(=O)Nc2ccccc2F)sc2ncnc(N(C)C3CCCCC3)c12 | 37% (active)
25 | COc1ccc(Cl)cc1NC(=O)c1c(C(=O)Nc2cccc(C)c2C)sc2nc(C)cc(=O)n12 | 74%
26 | CCn1c(CNC(=O)C23CC4CC(CC(C4)C2)C3)nnc1SCC(=O)Nc1ccccc1 | 66%
27 | CCOc1ccc(-c2cc(C(=O)N3CCN(c4cc(Cl)ccc4C)CC3)c3ccccc3n2)cc1 | 58%
28 | COc1ccc(-n2nc(-c3ccc(C)cc3)c3cnc4cc(F)c(F)cc4c32)cc1 | 88%
29 | O=C(/C=C/c1ccccc1)Nc1nc2n(n1)C(c1ccc(F)cc1)C=C(c1ccccc1)N2 (stereo unspecified) | 44% (active)
30 | CC1CCCN(c2nc3nonc3nc2Nc2cccc(Cl)c2)C1 (stereo unspecified) | 0% (active)
31 | CNCC(=O)NC(c1ccccc1)c1ccccc1 | 97%
32 | COc1ccc(C2C(C(=O)Nc3ccccc3)=C(C)Nc3nc(SCC(=O)c4ccc(C)cc4)nn32)cc1 (stereo unspecified) | 71%
33 | COc1ccc(NC(=O)C(C)n2nc(-c3cc(C)ccc3C)c3c(c2=O)CCCC3)cc1 (stereo unspecified) | 38% (active)
34 | Cc1cccc(NC(=O)CSc2cn(CC(=O)N3CCCC3)c3ccccc23)c1C | 99%
35 | Cc1noc(-c2ccc(-c3noc(-c4ccccc4)n3)cc2)n1 | -4% (active)
36 | Cc1cc(-c2ccc(C)c(S(=O)(=O)N(C(C)C)C3CCCCC3)c2)on1 | 88%
37 | CCn1c(CNc2ccc(C)cc2)nnc1SCc1ccccc1 | 115%
38 | Clc1ccc(OCc2nc(-c3ccc(-n4cccc4)cc3)no2)cc1 | 163%
39 | O=C(Nc1ccc(F)cc1)c1ncn(-c2ccccc2)n1 | 86%
40 | CCC1CN(C(=O)N2CCC(C(=O)NCCN(CC)CC)CC2)c2cc(C)ccc2O1 (stereo unspecified) | 94%
41 | COc1ccc(NC(=O)Cn2cc(C#N)c3ccccc32)cc1 | 67%
42 | COc1ccc(Br)cc1C(=O)Nc1ccc(-c2nc3ncccc3o2)cc1C | 41%

Row | Structure (SMILES) | survival
43 | COc1cc(Cl)c(C)cc1NC(c1ccccc1)c1nnc(-c2ccccc2Cl)o1 (stereo unspecified) | 69%
44 | O=C(NCCCc1nc2ccccc2n1Cc1ccc(Cl)cc1)C1CCCCC1 | 64%
45 | Cc1ccc(C)c(NC(=O)c2ccc(CN3CC(=O)N4CCCCC4C3=O)cc2)c1 (stereo unspecified) | 54%
46 | O=c1cc(CN2CCN(S(=O)(=O)c3ccc(Cl)cc3)CC2)nc2sc(-c3ccccc3F)nn12 | 104%
47 | CCOCCCn1c(=N)c(S(=O)(=O)c2ccccc2)cc2c(=O)n3cc(C)ccc3nc21 | 88%
48 | CCc1ccc(S(=O)(=O)c2nnn3c2nc(N2CCOCC2)c2sccc23)cc1 | 83%
49 | Cc1ccc(-n2nc(-c3ccccc3)c3cnc4cc5c(cc4c32)OCO5)cc1C | 127%
50 | CCCSc1ncc(Cl)c(C(=O)NCc2ccc(OC)cc2)n1 | 52%
51 | Cc1ccc(S(=O)(=O)c2nc(-c3ccc(F)cc3)oc2N2CCN(c3ccccc3)CC2)cc1 | 107%
52 | COc1cc(NC(=O)CSc2nc3ncccc3o2)cc(OC)c1 | 64%
53 | Oc1ccc(NCc2ccccc2OCc2ccc(Cl)cc2)cc1 | 91%
54 | COc1ccccc1-n1c(=O)n(C)c2c(C(N)=O)nc(-c3cccc(OC)c3OC)nc21 | 83%
55 | CCN1CCSc2ccc(C(=O)NCc3ccccc3Br)cc21 | 62%
56 | Cc1cc(C)c2c(=O)cc(C(=O)NCc3ccc(S(N)(=O)=O)cc3)oc2c1 | 117%
57 | CCn1c2ccccc2c2cc(CN3CCN(Cc4cccc(Cl)c4)CC3)ccc21 | -1% (active)
58 | O=C(CSc1oc(-c2ccc(F)cc2)nc1S(=O)(=O)c1ccc(Br)cc1)NC1CCCCC1 | 64%
59 | Cc1ccc(NC(=O)c2cnc(N3CCCC3)nc2C)cc1F | 89%
60 | CCOC(=O)c1cc2c(=O)n3ccccc3nc2n(C)c1=NC(=O)c1c(-c2ccccc2Cl)noc1C | 141%
61 | CCCCCNC(=O)C1CCC(Cn2c(=O)c3sccc3n(CC)c2=O)CC1 (stereo unspecified) | 49%
